Test results: PubChem BioAssay (NCI)
Compounds without any hit were thinned out: in the full panel of roughly 79,000, 15% have a hit. A number with no mark means an inactive call. Calls of active or inactive are those of the source. No stated cut-off is given here; in the data, active means growth inhibition above about 70%; inactive means the rest.

How the values were obtained:
[1] = NCI Yeast Anticancer Drug Screen. Data for the rad50 strain (AID 155);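 further: 0% = growth of vehicle-only cultures of the same strain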; conditions: S. cerevisiae rad50 strain growth inhibition; at 50.0 µM; stronger effect = higher value
How it was run: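 Vehicle-treated cultures provide the reference for the growth inhibition reported for compound-exposed, repair-deficient yeast.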

[2] = NCI Yeast Anticancer Drug Screen. Data for the mec2-1 strain (AID 157); conditions: S. cerevisiae mec2-1 strain, at 50.0 µM, stronger effect = higher value
How it was run: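 Yeast mec2-1 mutant treated with compound. Readout: growth inhibition vs vehicle controls.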

[3] = NCI Yeast Anticancer Drug Screen. Data for the sgs1 mgt1 strain (AID 161);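 further: 0% = growth of cultures given vehicle only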; conditions: S. cerevisiae sgs1 mgt1 strain, at 50.0 µM, stronger effect = higher value
How it was run: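 Mutant yeast exposed to compound; growth scored against vehicle-only wells.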

[4] = NCI Yeast Anticancer Drug Screen. Data for the cln2 rad14 strain (AID 165);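 further: 0% = growth equal to vehicle treated cultures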; conditions: S. cerevisiae cln2 rad14 strain, at 50.0 µM, stronger effect = higher value
How it was run: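 cln2 rad14 yeast strain; compound exposure; growth inhibition read vs vehicle controls.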

[5] = NCI Yeast Anticancer Drug Screen. Data for the bub3 strain (AID 167); conditions: S. cerevisiae bub3 mutant strain, at 50.0 µM, stronger effect = higher value
How it was run: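 Mutant yeast screening strain plus compound; vehicle-treated cultures serve as the 0% inhibition reference.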

[6] = NCI Yeast Anticancer Drug Screen. Data for the mlh1 rad18 strain (AID 175); conditions: S. cerevisiae mlh1 rad18 strain growth inhibition; at 50.0 µM; stronger effect = higher value
How it was run: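 Yeast w/ defined DNA-repair lesions; compound exposure; growth vs vehicle controls → % inhibition.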

SMILES	growth inhibition [1]	growth inhibition [2]	growth inhibition [3]	growth inhibition [4]	growth inhibition [5]	growth inhibition [6]
CC(=O)Oc1cc(C=O)ccc1O	0.75%	6.7%	-3.3%	1.65%	-7.25%	-7.6%
Fc1ccc(C(c2ccc(F)cc2)C(F)(F)F)cc1	8.65%	-20.3%	24.9%	10.8%	13.7%	13.4%
Cc1oc([N+](=O)[O-])cc1C(=O)O	10.5%	7.5%	-1.65%	-69.7%	-20.1%	-8.25%
CCCCCCCCCCCCCCSc1ccc2ccccc2c1	-9.15%	9.3%	-2.7%	-20.2%	-8.65%	-20.3%
CC1(n2nc(-c3ccccc3)n(-c3ccccc3)c2=O)CSC1	-8.4%	-22.9%	-31.1%	-15.9%	-15.8%	-7.1%
CCN(CC)c1nc(=O)c(C(=O)C(C)(C)C)c(C(C)(C)C)o1	-14.9%	-39%	-34.1%	-11.8%	-9.15%	-17.1%
CCCC1CCN(c2ccc([N+](=O)[O-])cc2[N+](=O)[O-])CC1	1.75%	-4.75%	9.65%	-19.2%	38.2%	-1.15%
NCCCCCOCCCCCN	3.4%	-0.25%	-7%	-8.1%	3.8%	-1.65%
COc1nc(OC)c2cnn(-c3ccc(Cl)cc3)c2n1	-10.5%	-4.6%	-6.45%	-3%	3.7%	-7.35%
O=C(/C(=N/O)c1ccc(Cl)cc1)c1ccccc1	99.5% (active)	99.5% (active)	99.4% (active)	99% (active)	99.3% (active)	99.6% (active)
CN(C)c1ccc(/C=C/c2ccnc3ccc(Br)cc23)cc1	26.9%	14.9%	27.4%	14.9%	8.1%	9.35%
NNc1nc(N2CCOCC2)c2[nH]cnc2n1	-1.3%	-5.45%	14.2%	4.5%	-9.9%	4.75%
CC(=O)Nc1c(C)cccc1[N+](=O)[O-]	5.35%	-14.2%	0%	-17.6%	2.8%	3.65%
CCC(C(C)O)[N+](=O)[O-] (centres undefined)	32.8%	-1.1%	10%	4.15%	7.25%	7.75%
NNC(=O)c1ccccc1Cl	-11.2%	-21.1%	-11.9%	0.4%	-3.8%	-25.9%
Cc1ccc2nc(-c3cccc([N+](=O)[O-])c3)c(N=O)n2c1	-0.7%	4.35%	1.05%	-14.9%	2.1%	21.2%
O=C(Nc1ccc(Cc2ccc(NC(=O)Nc3nc4ccccc4s3)cc2)cc1)Nc1nc2ccccc2s1	-5.15%	-17.4%	-2.25%	19.2%	21.6%	-4.5%
Cc1cccc2c1Oc1ccccc1C2NC(=O)c1ccc([N+](=O)[O-])cc1 (centres undefined)	-19.4%	-15.4%	-34.5%	-0.9%	-23.4%	-18%
CCOC(=O)CCCNc1cc(OC)cc2cccnc12	-7.4%	-23.9%	-2.6%	-48.8%	19.8%	-8.7%
